High-throughput results deposited in PubChem by National Center for Advancing Translational Sciences (NCATS).
The sample as a whole holds a higher share of hits than the screen did.
CBFb-RUNX1 inh = inhibitors of human CBF-beta and RUNX1 interaction; AlphaScreen CBFb-His/RUNX1-biotin binding, biochemical; 230,000 tested, under 10 active; Potency, µM (series often up to 59.8 µM), inactives show at the top dose activity, negative = inhibition, hits mostly inhibitors; Q01196+Q13951; active = well fitted curve in the direction sought with a large enough effect; inconclusive = small, poorly fitted or top-dose-only effect, or effect the other way, or another doubt; inactive = no such curve, though single readings can be large or run the other way; note: % of control where 0% means no effect
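AlphaScreen proximity signal reports loss of binding between His-tagged CBF-beta and biotin-labelled RUNX1, each at 30 nM. Proteins are pre-associated for 20 minutes, compounds added for 15 minutes, then beads for 90 minutes, all at ambient temperature.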
Rango complex inh = Rango-importin beta binding inhibition. Rango CFP/YFP FRET sensor + importin beta, 45 min. Potency, µM (titrated, usually from 92.2 µM), for the others: at the top dose inhibition of complex formation. actives 0.031% (n = 340,000). AID 540263;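 note: potency is the fitted concentration of half-maximal effect; 0% = DMSO wells and 100% = buffer wells lacking importin beta; nearly all actives have a fitted effect of over 15% in size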
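Inhibition scored from the CFP 486 nm/YFP 530 nm FRET ratio 45 min after adding 0.125 microM importin beta to 50 nM Rango biosensor preincubated 5 min with compound (room temperature, PBS with DTT, Tween-20, BSA). No-importin wells as positive control.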
ClpP mod = qHTS Assay for Activators of ClpP; actives 1.9% (n = 340,000); Potency, µM (series often up to 57.5 µM), for the others: at the highest dose activity change, negative = active; purified B. subtilis ClpP, FRET peptide cleavage, 20 min; ATP-dependent Clp protease proteolytic subunit (Bacillus subtilis (strain 168)), P80244; active = well fitted falling curve with a large enough effect; inconclusive = small, poorly fitted or top-dose-only effect; inactive = no such curve, though single readings can be large or run the other way; note: potency is the fitted concentration of half-maximal effect; the source files actives as falling curves though it sought activators and does not explain the sign; nearly all actives have a fitted effect of over 65% in size
Target sequence (P80244 whole entry, looked up): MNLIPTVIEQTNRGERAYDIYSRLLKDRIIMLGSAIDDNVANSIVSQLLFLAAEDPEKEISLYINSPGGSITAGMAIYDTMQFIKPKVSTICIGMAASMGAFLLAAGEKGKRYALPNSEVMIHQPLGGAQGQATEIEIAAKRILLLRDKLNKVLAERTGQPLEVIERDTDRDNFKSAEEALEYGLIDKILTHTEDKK
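ClpP 10 microg/mL final, pH 8 Tris/KCl buffer with BSA, glycerol, Tween-20; compound pinned in; FRET-FV substrate; RT 20 min; Ex320/Em430; ΔFRET vs ADEP 5.8 microM, DMSO, no enzyme.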
Rango release inh = prevents RanGTP from dissociating the Rango-importin beta complex; O95149+P62826; Biochemical FRET Rango-importin beta, RanGTP-induced dissociation; Potency, µM (doses to about 46.1 µM), for inactives: at the highest dose activity change, negative = inhibition; actives 0.071% (n = 340,000); AID 540253; note: potency is the fitted concentration of half-maximal effect; % of control where 0% means no effect; nearly all actives have a fitted effect of over 45% in size
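Recombinant Rango FRET biosensor (EYFP–snurportin 1 IBB–cerulean CFP10) at 0.1 uM premixed with 0.25 uM importin beta in PBS, 1 mM DTT, 0.02% Tween-20, 0.1% BSA. Compound added 5 min; RanGTP-RCC1 (0.6 uM Ran, 2 mM GTP, 0.2 uM RCC1) then triggers release, read at 45 min.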
MBNL1 CUG block = blocks human MBNL1 binding to CUG repeat RNA; Q9NR56; TR-FRET MBNL1-His/biotin-(CUG)12 binding, 665/545 ratio; Potency, µM (highest dose often 57.5 µM), inactives show at the highest dose activity change, negative = inhibition, most hits filed as inhibitors; actives 0.036% (n = 280,000); active = well fitted inhibition curve with a large enough effect in the signal ratio, with a control signal flat, not every such curve was filed as active; inconclusive = small, poorly fitted or top-dose-only effect, or effect the other way, or a change in a side signal; inactive = no such curve, though single readings can be large or run the other way; the % refers to the signal ratio; note: potency is the fitted concentration of half-maximal effect; % is set by controls: 0 for no effect and ±100 for the full control effect
Target sequence (Q9NR56 whole entry, looked up): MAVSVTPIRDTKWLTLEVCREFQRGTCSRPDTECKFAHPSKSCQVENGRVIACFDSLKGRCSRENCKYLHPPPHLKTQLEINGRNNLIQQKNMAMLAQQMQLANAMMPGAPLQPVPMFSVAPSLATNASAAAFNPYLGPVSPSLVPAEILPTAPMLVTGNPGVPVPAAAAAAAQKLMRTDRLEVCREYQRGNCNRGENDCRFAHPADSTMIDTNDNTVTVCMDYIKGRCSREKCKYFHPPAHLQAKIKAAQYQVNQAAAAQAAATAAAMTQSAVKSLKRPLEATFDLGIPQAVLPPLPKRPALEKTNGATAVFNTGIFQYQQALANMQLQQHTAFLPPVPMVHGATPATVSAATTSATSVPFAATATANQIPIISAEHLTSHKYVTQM
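His-tagged MBNL1 binding to biotinylated (CUG)12 RNA was measured by TR-FRET using terbium anti-His antibody (0.055 ng/ul final) and streptavidin-XL665 (5 nM final). Compounds were titrated 92 nM to 58 uM; 60 min at room temperature.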
An asterisk follows results filed as active; ? = inconclusive; · = no result shown. Unless noted, calls come from the whole dose curve.

SMILES	CBFb-RUNX1 inh	Rango complex inh	ClpP mod	Rango release inh	MBNL1 CUG block
COCCCNC(=O)CSc1nc(-c2ccccc2)[nH]c1-c1ccc(C)cc1	·	·	25µM*	·	·
O=[N+]([O-])c1cc(C=Nc2ccc3ccccc3c2)ccc1Br	?	1%	28µM*	4%	21%
COc1ccccc1NC1=C(C)C(=O)CC1	10%	-2%	1%	1%	-8%
CC(C)CN1C(=O)C(=O)N(CC(=O)NC2CCCc3ccccc32)C1=O (stereo unspecified)	-1%	-2%	0%	-20%	5%
Cc1ccc2cc3cc(C(=O)NCc4ccco4)oc3nc2c1	-3%	1%	14µM*	-19%	?
CCN(CC)S(=O)(=O)c1ccc(C)c(NC(=O)COc2ccc3c(C)cc(=O)oc3c2)c1	11%	2%	25µM*	1%	9%
Cc1cccc(N2CCN(C(=O)c3cccs3)CC2)c1C	·	3%	5%	-1%	0%
CCOC(=O)C1CCN(C(=O)CCS(=O)(=O)c2ccc3c(c2)CCN3C(=O)CC)CC1	-1%	3%	20µM*	-11%	-2%
Cc1ccc(-c2cc(-c3ccc(F)cc3)c(C#N)c(N)n2)o1	1%	?	·	?	?
O=S(=O)(c1ccccc1)N1CCN(C(=S)Nc2ccc(F)cc2)CC1	5%	3%	20µM*	1%	·
C=C[C@@H](C)[C@](C)(O)c1ccccc1	0%	·	·	·	·
Cc1nn(C2CC(O)C(O)C(CO)O2)c(=O)[nH]c1=O (stereo unspecified)	·	7%	28µM*	-10%	·
COc1ccc(-c2nnc(N(C)C(=O)C3CCCO3)s2)cc1 (stereo unspecified)	3%	2%	-4%	3%	7%
COc1ccc(-c2cc(C(=O)N3CCCC3)c3ccccc3n2)cc1OC	·	-2%	-12%	-17%	11%
Cc1cnc(/C=C/c2ccc(N(C)C)cc2)cn1	·	·	5%	·	·
COc1ccc(-c2c[n+]3c4n2CCCCC4=C(c2ccc(Br)cc2)C3)cc1	-28%	?	22µM*	?	17%
Cc1oc2cc(O)ccc2c(=O)c1Oc1ccccc1	0%	-2%	11µM*	-7%	6%
Cc1ccc2nc(-c3ccc(NC(=O)COC(=O)c4ccco4)cc3)sc2c1	11%	-1%	7.1µM*	8%	181%
Cc1ccc(NC(=O)c2c([N+](=O)[O-])cnn2C)cc1C	·	-2%	0%	0%	?
CC(=O)N1c2ccccc2C(=O)OC1c1cccnc1 (stereo unspecified)	-4%	4%	28µM*	-8%	-7%
COc1cc(OC)cc(C(=O)NCCc2csc(-c3ccc(C(F)(F)F)cc3)n2)c1	·	·	32µM*	·	·
CCc1ccccc1NC(=O)CN1CCN(C(=O)C(C)NC(=O)c2ccc(Cl)cc2)CC1 (stereo unspecified)	·	0%	16µM*	-12%	·
CC(=O)N(O)c1ccc(/C=C2\C=Cc3ccccc32)cc1	·	·	1%	·	·
Cc1cccc(N2CCN(CCNC(=O)C3COc4ccccc4C3)CC2)c1C (stereo unspecified)	·	·	1%	·	·
CCCCOC(=O)/C(C#N)=C/c1ccc(-c2ccc(Br)cc2)o1	·	·	-2%	·	·
SMILES	CBFb-RUNX1 inh	Rango complex inh	ClpP mod	Rango release inh	MBNL1 CUG block
CCOc1ccc(Oc2c(C)oc3cc(O)ccc3c2=O)cc1	-5%	1%	·	-3%	12%
CCOc1ccc2oc(-c3ccccc3)c(C(=O)N3CCN(C)CC3)c2c1	0%	0%	11µM*	-6%	4%
COc1ccc(NC(=O)CSC2=C(C#N)C(c3ccco3)C(C(=O)Nc3nc4ccccc4s3)=C(C)N2)cc1 (stereo unspecified)	·	-4%	22µM*	-20%	·
Cc1nc2cc(-c3ccccc3)nn2c(C)c1CCC(=O)N1CCN(c2ccccn2)CC1	-4%	·	·	·	-1%
Cc1ccc(-n2c(=O)c3oc4ccccc4c3n(CC(=O)Nc3ccccc3)c2=O)cc1C	·	·	4%	·	·
COc1ccc(C(C(=O)NCc2ccccc2)N(C(=O)Cn2nnc3ccccc32)c2ccc(OC)cc2)cc1 (stereo unspecified)	·	·	2%	·	·
Cc1ccc(-c2nnc(-c3ccc(NC(=O)c4ccco4)cc3)o2)cc1	9%	1%	32µM*	1%	2%
Cc1nn(C)cc1C(C)NC(=O)c1cc(COc2c(F)cccc2F)on1 (stereo unspecified)	7%	-2%	0%	2%	-6%
O=C(C1CC1)N1CCc2cc(Br)cc(S(=O)(=O)N3CCN(c4cccc(C(F)(F)F)c4)CC3)c21	·	·	0%	·	·
CN1Cc2c(N3CCOCC3)nc3sc(C(=O)c4ccccc4)c(N)c3c2CC1(C)C	-7%	?	·	-21%	12%
CC(=O)Nc1ccc(/C=N/OCC(=O)Nc2ccc(C)cc2)cc1	-1%	3%	0%	4%	·
CCOc1cccc(C2C=C(c3ccc4c(c3)OCO4)NC(c3ccccc3F)N2)c1O (stereo unspecified)	·	·	-2%	·	·
COC(=O)c1ccc(C(=O)OC)c(N)c1	7%	·	·	·	17%
O=C(c1cccc(F)c1)N1CCN(c2cccc(Cl)c2)CC1	2%	4%	28µM*	6%	-7%
COc1ccc(-c2cc(C(F)F)n3ncc(C(=O)N4CCN(C)CC4)c3n2)cc1	10%	0%	25µM*	1%	25%
CC1CCN(c2oc(-c3ccccc3Cl)nc2C#N)CC1	?	0%	28µM*	16%	12%
Cc1ccc2nc(-c3ccc(NC(=O)COC(=O)c4ccc(Br)o4)cc3)sc2c1	9%	-1%	8.9µM*	-10%	17%
Cc1cc(NC(=O)COC(=O)c2ccccc2NCCO)no1	·	?	16µM*	6%	·
CC(=O)c1ccc(NC(=O)Cn2nc(C(F)(F)F)c3c2CCCC3)cc1	·	·	0%	·	·
CCOCCCNC(=S)N(Cc1ccccc1)Cc1nc2ccccc2c(=O)[nH]1	-10%	-4%	0%	-10%	-23%
CCOCCc1nn2c(=O)cc(COC(=O)c3ccc(NC(=O)C4CCCCC4)cc3)nc2s1	·	·	-4%	·	·
CC(C(=O)O)N1C(=O)C2C3CC(C2C1=O)C1C(c2ccccc2)c2sc(=O)[nH]c2SC31 (stereo unspecified)	16%	?	-5%	23µM*	-6%
COc1ccc(-c2ccccc2)cc1NCc1ccccc1C	-14%	7%	13µM*	1%	6%
CCC(NC(=O)Nc1cccc(C)c1)c1c(-n2cccc2)sc2c1CCN(C)C2 (stereo unspecified)	·	·	2%	·	·
Cc1cc(NCCO)c2cc(O)ccc2n1	2%	?	16µM*	?	4%
N#Cc1c(C(F)(F)F)cc(-c2cccs2)nc1SCc1cccnc1	2%	1%	8.9µM*	-12%	11%
